High-throughput results as filed in PubChem.
Nrf2 ARE act = activates Nrf2 signaling. AREc32 ARE-luciferase reporter (MCF7-derived line), luminescence, 24 h. Potency, µM (highest dose often 46.1 µM), most hits filed as activators. 410,000 compounds, 0.31% hits; further: nearly all actives have a fitted effect of over 65% in size
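AREc32 cells carrying an ARE-driven firefly luciferase, 1000 cells/well in OPTI-MEM with 5% FBS, dosed after overnight attachment and incubated 24 hr at 37 deg C. Steady-Glo luminescence read after 30 min at RT.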
DRD3 agonist = D3 dopamine receptor (human) agonism. max activation, %. P35462. 410,000 compounds, 0.58% hits. D3R DiscoveRx beta-arrestin cells, luminescence, 90 min. AID 652048; in the data active means max activation above about 30%
Target sequence (P35462 whole entry, looked up): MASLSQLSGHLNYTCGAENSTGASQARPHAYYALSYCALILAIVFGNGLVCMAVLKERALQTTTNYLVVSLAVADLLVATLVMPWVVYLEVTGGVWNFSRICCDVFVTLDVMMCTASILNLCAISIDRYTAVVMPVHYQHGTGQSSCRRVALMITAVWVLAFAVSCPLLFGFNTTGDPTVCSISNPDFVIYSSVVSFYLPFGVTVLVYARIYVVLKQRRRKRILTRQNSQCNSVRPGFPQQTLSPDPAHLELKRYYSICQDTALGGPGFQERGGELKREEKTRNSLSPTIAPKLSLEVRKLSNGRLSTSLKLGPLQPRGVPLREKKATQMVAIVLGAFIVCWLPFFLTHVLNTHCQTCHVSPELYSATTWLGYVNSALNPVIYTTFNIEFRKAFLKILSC
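Agonist-mode cell screen: cells plated at 1500/well and incubated overnight at 37 °C, then exposed to library compounds for 90 min at 37 °C. Detection reagent was added for 30–60 min at room temperature, and luminescence was read.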
DRD3 antagonist = antagonists of human D3 dopamine receptor; P35462; D3R cells, DiscoveRx beta-arrestin luminescence, antagonist mode; stronger effect = lower value; max response, negative = inhibition, %; 360,000 compounds, 2.5% hits; AID 652054; in the data active means max response below about -50%; inconclusive means no clear call, values can overlap the other calls
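Cells plated overnight at 1500 cells/well, then exposed to library compounds with dopamine controls for 90 minutes at 37 degrees C. DiscoveRx reagent added for 30–60 minutes at room temperature; luminescence read, quantitative HTS format.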
Glioma ERSR ind = inducers of ER stress response in human glioma cells; U87-MG GRP78 promoter luciferase reporter, 16 h; Potency, µM, most hits filed as activators; 420,000 compounds, 0.02% hits; further: series mostly up to about 76 µM; nearly all actives have a fitted effect of over 35% in size
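ERSR induction read as luciferase luminescence (Bright-Glo, 10 min at room temperature) in stably transfected human U87-MG glioma cells exposed to compounds for 16 h, using GRP78 as sensor.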
Each line names hits and unclear results; the compound was inactive in the other large screens. A selection: hits, their analogues and other compounds. The true share with any hit is near 3%. Unless noted, the call rests on the fitted dose curve; in most records, active means well fitted curve in the direction sought with a large enough effect; inconclusive means small, poorly fitted or top-dose-only effect, or another doubt; inactive means no such curve, though single readings can be large; an effect the other way counts as inactive or inconclusive.

O=C(NC(c1ccccc1)c1ccc2ccccc2n1)C1CCN(Cc2ccc(Oc3ccccc3)cc2)CC1 (centres undefined)	DRD3 antagonist inconclusive
Cc1cc(C(=O)NCC2CCC3(CCN(Cc4cccc(F)c4F)CC3)O2)n(C)n1 (centres undefined)	none (no result: Nrf2 ARE act, DRD3 agonist, DRD3 antagonist)
CC(C)(C)C(=O)NC(NC(=S)Nc1sc2c(c1C#N)CCCC2)C(Cl)(Cl)Cl (centres undefined)	DRD3 antagonist -55
COc1ccc(-c2cc(C(F)(F)F)nc(SCC(=O)NCc3ccc(OC)c(OC)c3)n2)cc1	none (no result: DRD3 antagonist)
O=C(Nc1nc2cc3c(cc2s1)OCCO3)c1ccc([N+](=O)[O-])o1	Nrf2 ARE act 7.1µM, Glioma ERSR ind inconclusive
CCOC(=O)N1CCN(C2CC(=O)N(c3ccc(C)cc3)C2=O)CC1 (centres undefined)	DRD3 antagonist -63
COc1ccc(Cl)cc1NC(=O)CSC1=Nc2ccccc2C2=NC(CC(=O)NC3CCCCC3)C(=O)N12 (centres undefined)	none (no result: DRD3 antagonist)
COc1ccc(OCC(=O)Nc2ccc3c(c2)nc(CN2CCCC2)n3C)cc1	DRD3 antagonist -54
CCOC(=O)C1(CCOc2ccccc2)CCN(Cc2ccc(-n3cccn3)cc2)CC1	DRD3 antagonist -71.0
COc1cc(CN2CCC(C(=O)NC(c3ccc(F)cc3)c3ccc4ccccc4n3)CC2)cc(OC)c1 (centres undefined)	DRD3 antagonist -68
COc1ccc(N2CCN(c3nc(NCCc4ccc(OC)c(OC)c4)nc(OC)n3)CC2)cc1	DRD3 agonist 38
N/C(=N\OC(=O)c1cccc(Br)c1)c1ccccc1	Nrf2 ARE act 7.1µM
COc1ccc(CCC(=O)OCC(=O)c2c(N)n(CC(C)C)c(=O)n(C)c2=O)cc1	none
N/C(=N\OC(=O)/C=C/c1ccccc1)c1ccccc1	Nrf2 ARE act 11µM
Cc1cccc(NC(=O)NCCN2CCN(c3ccccc3)CC2)c1C	DRD3 antagonist -71
COC(=O)c1sccc1S(=O)(=O)N(CC(=O)Nc1ccccc1F)c1ccccc1	none (no result: DRD3 antagonist)
COc1cccc(OCC(O)CN2CCN(c3ccccc3)CC2)c1 (centres undefined)	DRD3 agonist 31, DRD3 antagonist inconclusive
CN(CC(=O)Nc1cccc(F)c1)S(=O)(=O)c1ccc2c(c1)n(C)c(=O)c(=O)n2C	none (no result: DRD3 antagonist)
CCc1nnc(NC(=O)CN2CCN(Cc3cccc(Cl)c3)CC2)s1	DRD3 antagonist -52
NC(N)=NS(=O)(=O)c1ccc(N)cc1	DRD3 antagonist -54
CCOC(=O)CCS(=O)(=O)c1nc(-c2ccccc2)cc(C(F)(F)F)n1	Nrf2 ARE act inconclusive, DRD3 antagonist -51
COc1ccc(/C=C/C(=O)c2ccc([N+](=O)[O-])o2)cc1OC	Nrf2 ARE act inconclusive, DRD3 antagonist inconclusive
Cc1ccnc2ccc(F)cc12	none (no result: Nrf2 ARE act, DRD3 agonist, DRD3 antagonist)
COc1ccc(N2CCN(C(CNC(=O)C(=O)NCC3CCCO3)c3ccco3)CC2)cc1 (centres undefined)	none
O=C(NCCc1nnc2n1CCN(Cc1ccc(F)cc1)CC2)c1ccc(F)cc1	none (no result: Nrf2 ARE act, DRD3 agonist, DRD3 antagonist)
CCOC(=O)C1(CCOc2ccccc2)CCN(Cc2ccncc2)CC1	none
COC(=O)c1cc(CNC(=O)c2cccc(C)c2)cc(NC(=O)c2ccncc2)c1	none (no result: Nrf2 ARE act, DRD3 agonist, DRD3 antagonist)
CN(Cc1ccccc1)c1ccc(-c2nc(-c3ccccn3)no2)cc1[N+](=O)[O-]	DRD3 agonist 34.1 (no result: DRD3 antagonist)
Cn1c(-[n+]2c(-c3ccccc3)cc(-c3ccccc3)cc2-c2ccccc2)nc2c([N+](=O)[O-])cccc21	DRD3 antagonist -60
O=C(NCC1(N2CCOCC2)CCCCCC1)c1cnn(-c2nccc(-c3ccco3)n2)c1C1CC1	none (no result: Nrf2 ARE act, DRD3 agonist, DRD3 antagonist)
CNC(C)[C@@H]1CC[C@@H](N)[C@@H](O[C@H]2[C@H](O)[C@@H](O[C@H]3OC[C@](C)(O)[C@H](NC)[C@H]3O)[C@H](N)C[C@@H]2N)O1 (some centres undefined)	none (no result: Nrf2 ARE act, DRD3 antagonist, Glioma ERSR ind)
COc1cc(C2NC(=O)NC(C)=C2C(=O)OCC2CCCO2)cc(OC)c1OC (centres undefined)	none
O=C(NC(c1ccc(F)cc1)c1cnccn1)C1CCN(CCOc2ccc(Cl)cc2Cl)CC1 (centres undefined)	DRD3 antagonist -71
CCOc1ccc(CCNC(=O)c2ccc3c(c2)c(C)c(C)n3Cc2ccccc2)cc1OCC	none (no result: DRD3 antagonist)
CC(=O)N1CCCC(C)(C(=O)Nc2ccc3nc(C)ccc3c2)C1 (centres undefined)	DRD3 antagonist -52
N#Cc1c2c(c(NCc3cccnc3)n3c1nc1ccccc13)CCC2	DRD3 antagonist -53
COc1ccccc1NC(=O)NCCCN1CCN(c2cccc(Cl)c2)CC1	DRD3 antagonist -108
O=C(NC(C(=O)c1ccccc1)N1CCOCC1)c1ccccc1 (centres undefined)	none
COc1ccc(N2C(=O)[C@@H]3C[C@H]2CN3Cc2ccc3nccnc3c2)cc1Cl	none (no result: Nrf2 ARE act, DRD3 agonist, DRD3 antagonist)
Cc1ccc(OCC(O)CN2CCN(c3ccccn3)CC2)c(C)c1 (centres undefined)	DRD3 agonist 45.5
CNC[C@H](O)c1ccc(OC(=O)C(C)(C)C)c(OC(=O)C(C)(C)C)c1	none (no result: Nrf2 ARE act, DRD3 agonist, DRD3 antagonist)
Cc1ccc(C(=O)Nc2cccc(-c3nc(CNC(=O)[C@@H]4C[C@@H](C)NC(=S)N4)c(C)o3)c2)s1	none (no result: Nrf2 ARE act, DRD3 agonist, DRD3 antagonist)
COc1ccc(OC)c(N(CCN2C(=O)c3ccccc3C2=O)C(=O)CCl)c1	Nrf2 ARE act 13µM
O=C(NCc1nnc2n1CCN(C(=O)c1cccc(Cl)c1)CC2)C1CC1	none (no result: Nrf2 ARE act, DRD3 agonist, DRD3 antagonist)
COc1ccc(-n2ncc(N(C)n3cccc3)c(Cl)c2=O)cc1	none
Cc1cccc(C)c1OCC(O)CN1CCN(c2ccccn2)CC1 (centres undefined)	DRD3 agonist 59.2
CCc1ccc(NC(=O)CN(c2cccc(C)c2)S(C)(=O)=O)cc1	DRD3 agonist 34
C=CCN(CC=C)c1ccc(/C=C/c2ccnc3ccccc23)cc1	none (no result: Nrf2 ARE act, DRD3 agonist, DRD3 antagonist)
COc1ccc(Cc2nnc(NC(=O)c3ccc(OC)c(OC)c3)s2)cc1OC	DRD3 agonist 42
COc1cc(NS(=O)(=O)c2cccc3nsnc23)cc(OC)c1	DRD3 antagonist -64
N/C(=N\OC(=O)c1ccc(Cl)c([N+](=O)[O-])c1)c1ccccn1	Nrf2 ARE act inconclusive, DRD3 antagonist inconclusive
CC(C)Oc1ccc(-c2nc3c(C#N)c[nH]n3c2NC2CCCCC2)cc1	none (no result: DRD3 antagonist)
CCN(CC)c1ccc(C(=C2C=CC(=[N+](CC)CC)C=C2)c2ccc(N(CC)CC)cc2)cc1	none
COc1ccc(-c2nc3cc(C)ccc3cc2CN(C(=O)c2ccc(C)s2)C2CC2)cc1OC	none (no result: Nrf2 ARE act, DRD3 agonist, DRD3 antagonist)
CCN(CC)CCOC(=O)c1ccc(NC(=O)CCCN2C(=O)/C(=C/c3cccs3)SC2=S)cc1	DRD3 antagonist -74
C=CC(=O)N1C/C(=C/c2ccc(F)cc2)C(=O)/C(=C\c2ccc(F)cc2)C1	DRD3 antagonist -61
Cc1nc(NC(=O)c2ccc(Br)s2)sc1C(=O)N(C)C	DRD3 antagonist -69
CCN1CCN(CCCNC(=O)Cn2cc3c(n2)CCCC3)CC1	none
COc1ccccc1CNc1nc2cc(-c3ccc(OC)c(OC)c3)sc2c(=O)n1C	none
CSCCC(c1nnnn1C(C)(C)C)N1CCN(C/C=C/c2ccccc2)CC1 (centres undefined)	DRD3 antagonist -82
CCN1CCN(CC(=O)N2N=CCC2c2ccccc2)CC1 (centres undefined)	DRD3 antagonist -51
